Sampled rows, rich in hits. Any-hit rate of the full collection: about 2.4%.
NOD2-RIPK2 inh = NOD2-RIPK2 protein interaction inhibition; O43353; CHO BLA complementation NOD2-RIPK2, CCF4 ratio; inhibition, % at 4.98 µM; 360,000 tested, 0.38% active; AID 624267; in the data active = inhibition above about 21%;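 note: 0% = vehicle only and 100% = reference blocker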
ANO1 block = mouse TMEM16A channel inhibition, primary screen; HEK293 TMEM16A/YFP iodide influx fluorescence, ionomycin; normalized B-score (activity score, 25-100; higher = stronger inhibition) at 10 µM; 310,000 tested, 1.2% active; AID 588511;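 active = ratio plate-corrected score three or more library SD toward inhibition, starting fluorescence score within five deviations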;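 note: score derived from kinetic fluorescence span divided by baseline fluorescence per well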
m5-HT2A agonist = activates the mouse 5-HT2A serotonin receptor; P35363; CHO-K1 mHTR2A beta-arrestin complementation, luminescence; percent of 30 µM serotonin response; activation, % at 7.6 µM; 360,000 tested, 0.66% active; AID 624169;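 active = activation above a run cutoff, the mean activation of all tested compounds plus 3 SD, cut at about 14% in these data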;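 note: 0% = plate median of compound wells and 100% = 30 µM serotonin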
Target sequence (P35363 whole entry, looked up): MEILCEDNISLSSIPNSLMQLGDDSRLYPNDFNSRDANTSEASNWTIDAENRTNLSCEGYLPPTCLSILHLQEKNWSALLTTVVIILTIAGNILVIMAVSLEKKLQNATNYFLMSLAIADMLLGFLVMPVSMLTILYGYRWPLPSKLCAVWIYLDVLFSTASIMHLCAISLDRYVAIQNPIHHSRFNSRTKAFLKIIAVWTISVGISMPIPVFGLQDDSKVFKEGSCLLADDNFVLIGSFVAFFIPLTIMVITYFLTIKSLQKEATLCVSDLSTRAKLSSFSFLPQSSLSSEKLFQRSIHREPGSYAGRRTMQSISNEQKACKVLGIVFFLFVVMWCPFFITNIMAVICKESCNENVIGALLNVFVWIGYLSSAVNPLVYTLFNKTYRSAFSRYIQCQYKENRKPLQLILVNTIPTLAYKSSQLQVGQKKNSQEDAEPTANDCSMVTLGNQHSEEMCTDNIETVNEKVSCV
TMEM16A act = activates or potentiates the mouse TMEM16A chloride channel; Q8BHY3; B-score at 10 µM; 340,000 tested, 0.3% active; AID 623877; HEK293 TMEM16A/YFP-H148Q/I152L, iodide quench fluorescence; active compounds read low;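 active = fluorescence-ratio B-score plate-corrected deviation score at least 3 library SD below zero, with starting fluorescence score within 5 deviations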;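 note: channel opened by trigger with iodide after compound preincubation; score built on the fluorescence ratio of max minus min over baseline; more negative score means more quench and so TMEM16A activation or potentiation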
TLR9-MyD88 block = inhibitors of human TLR9-MyD88 binding; inhibition, % at 4.98 µM; 340,000 tested, 0.21% active; CHO BLA complementation TLR9-MyD88, CCF4 FRET ratio; AID 504734;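 active = inhibition above the mean over all tested compounds plus 3 SD, cut at about 21% in these data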;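 note: 0% = DMSO only wells and 100% = clavulanate BLA inhibitor control wells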
TLR4-MyD88 BLA = TLR4-MyD88 interaction inhibition in cells; inhibition, % at 8.4 µM; AID 861; 200,000 tested, 0.18% active; HeLa CL3-4 TLR4/MyD88 BLA complementation, FRET ratio; in the data active = inhibition above about 25%;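 note: 0% = vehicle and 100% = reference inhibitor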
NOD2 RIPK2 conf = NOD2-RIPK2 interaction inhibition confirmed | shares compounds with NOD2-RIPK2 inh | CHO cells, NOD2-RIPK2 BLA complementation, CCF4 FRET | inhibition, % at 4.98 µM | 1,200 tested, 70% active | AID 624370;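 active = mean inhibition across replicates above a set limit taken from the earlier primary screen, cut at about 21% in these data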;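 note: 0% = DMSO-only wells and the high end = clavulanate BLA-blocked wells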
BLA counter = NOD2-RIPK2 counterscreen BLA reporter activity; shares compounds with NOD2-RIPK2 inh; CHO BLA reporter, CCF4 FRET ratio; inhibition, % at 4.98 µM; 1,200 tested, 57% active;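 active = mean inhibition above the low-control mean inhibition plus three low-control SD, cut at about 11% in these data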;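 note: 0% = DMSO only wells and 100% = clavulanate high control wells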
* hit, by the source's call; i = inactive; / = not tested or not shown.

SMILES	NOD2-RIPK2 inh	ANO1 block	m5-HT2A agonist	TMEM16A act	TLR9-MyD88 block	TLR4-MyD88 BLA	NOD2 RIPK2 conf	BLA counter
Cc1cc(S(=O)(=O)c2ccc(Cl)cc2)nc(S(=O)(=O)c2ccc(Cl)cc2)c1C#N	50*	/	3	/	16	/	68*	18*
Fc1ccc(-[n+]2nc(Nc3ccccc3)sc2-c2c(Cl)cccc2Cl)cc1	53*	i	-9	i	18	/	42*	16*
O=C(NCc1ccccc1)C(c1ccccc1)n1c(=O)c(-c2cc3ccccc3[nH]2)nc2ccccc21 (configuration not stated)	48*	/	-2	/	/	/	44*	65*
Cc1ccc(S(=O)(=O)N2CCN(C(=O)COC(=O)/C=C/c3ccc(F)cc3)CC2)c(C)c1	-14	i	-1	i	13	/	/	/
N#Cc1sc2nc(C3CC3)cc(-c3ccc(Cl)cc3)c2c1N	28*	i	3	i	14	13	19	25*
O=C(NC1CCCCC1)C(C1CC1)n1c(=O)c(-c2cc3ccccc3[nH]2)nc2ccccc21 (configuration not stated)	44*	/	4	/	/	/	38*	64*
O=C(Nc1ccc2c(c1)OCCO2)C(c1ccc(C(F)(F)F)cc1)n1c(=O)c(-c2cc3ccccc3[nH]2)nc2ccccc21 (configuration not stated)	48*	/	0	/	/	/	44*	66*
COc1ccccc1CNC(=O)c1ccc(OC(C)C)cc1	-3	i	-1	i	11	-13	/	/
O=S(=O)(NC1CCCCC1N1CCOCC1)c1ccc(Cl)cc1 (configuration not stated)	7	i	-5	i	10	-3	/	/
C=C(C)C(=O)OCC(C)C	-1	/	-2	i	-3	/	/	/
CCOC(=O)C(C)N1C(=O)S/C(=C\c2ccc(-c3ccccc3C(=O)O)o2)C1=O (configuration not stated)	23*	i	-6	i	-1	/	12	21*
COC(=O)CCC(NS(=O)(=O)OCC(Cl)(Cl)Cl)c1ccccc1 (configuration not stated)	10	i	6	i	-2	/	/	/
O=[N+]([O-])/C=C/c1cn(Cc2ccc(Cl)cc2)c2ccccc12	21*	i	-7	i	2	-3	38*	10
COc1ccc(Cl)c2sc(N(CCN(C)C)C(=O)CCS(=O)(=O)c3ccc(C)cc3)nc12	-9	i	-1	i	-7	/	/	/
O=C1NC(c2ccccc2)=C(c2ccc3ccccc3n2)C(c2ccncc2)N1 (configuration not stated)	-5	i	0	i	2	5	/	/
CCOC(=O)N1CCN(Cc2cc(=O)oc3ccc(Cl)cc23)CC1	-4	i	4	i	0	2	/	/
CC1C=CC(C)C(C(=O)c2ccccc2)C1C(=O)c1ccccc1 (configuration not stated)	30*	/	0	/	3	/	-7	0
Cc1cccc(NC(=O)CNC(=O)COc2ccc(-c3ccc(C#N)cc3)cc2)c1C	-5	i	-1	i	7	2	/	/
COc1ccc(OC)c2sc(N(CCCN(C)C)C(=O)CCS(=O)(=O)c3ccccc3)nc12	41*	i	-3	i	16	/	54*	5
Cc1cccc(NC(=O)c2cccc(S(=O)(=O)N(C)C3CCCCC3)c2)n1	21*	/	5	/	-5	/	1	-2
COc1ccc(C(c2sc3nc(C)nn3c2O)N2CCCCC2)cc1 (configuration not stated)	-15	i	-2	i	1	-22	/	/
O=[N+]([O-])c1ccc(S(=O)(=O)c2ccccc2)nc1	78*	i	1	i	3	/	54*	13*
COc1ccccc1OCc1nc(C#N)c(N2CC(C)CC(C)C2)o1 (configuration not stated)	-4	i	-3	i	5	-6	/	/
CCOC(=O)CC(S(=O)(=O)c1ccccc1)S(=O)(=O)c1ccccc1	52*	/	2	/	2	/	14	10
C/C(=N\NC(=O)c1cc(-c2ccncc2)nc2ccccc12)c1ccc(N2CCOCC2)cc1	24*	i	-4	i	7	-12	6	2
SMILES	NOD2-RIPK2 inh	ANO1 block	m5-HT2A agonist	TMEM16A act	TLR9-MyD88 block	TLR4-MyD88 BLA	NOD2 RIPK2 conf	BLA counter
COC(=O)Nc1sc2c(c1C(=O)N1CCOCC1)CCC(C)C2 (configuration not stated)	-2	i	1	i	-4	-17	/	/
Cc1ccc(S(=O)(=O)N2CCCCC2)cc1NC(=O)Cn1ncc(Cl)c(Cl)c1=O	44*	/	-6	i	20	/	45*	12*
CCOC(=O)[C@]12CCCC=C1N(CCC1=CCCCC1)C(=O)[C@H](CC(=O)NCc1ccc(C)o1)C2	-18	/	1	/	/	/	/	/
O=S(=O)(c1ccc(Cl)cc1)N1CCCC1c1nc(-c2ccc(Cl)cc2)no1 (configuration not stated)	-9	i	1	i	-4	-12	/	/
C=CCN(C(=O)CNS(=O)(=O)c1ccccc1)C(C(=O)NCCOC)c1cccnc1 (configuration not stated)	-3	i	2	i	-6	/	/	/
COc1ccc(NC(=O)Nc2ccc3c(c2)C(=O)N([C@H](C)CO)C[C@H](C)[C@@H](CN(C)S(=O)(=O)c2ccccc2)O3)cc1	0	/	7	i	-3	/	/	/
CCn1cc([N+](=O)[O-])c(C(=O)N2N=C(c3ccc4ccccc4c3)CC2c2cc(Br)ccc2O)n1 (configuration not stated)	4	i	3	i	-9	-10	/	/
Cc1c(C(=O)Nc2ccccc2)c2ccc(C(F)(F)F)cc2n1O	34*	i	4	i	/	/	28*	10
Cc1ccc(S(=O)(=O)N2CCC(=O)CC2c2ccccc2)cc1 (configuration not stated)	-7	/	-3	/	-1	/	/	/
Cc1cc(Br)ccc1NC(=O)CNC(=O)Cn1ncc(Cl)c(Cl)c1=O	25*	i	-4	i	5	-3	36*	4
COc1cccc(N2CCN(S(=O)(=O)c3c(C)[nH]c(C)c3C(=O)N3CCCC3)CC2)c1	23*	i	-2	i	-5	/	1	-3
CCn1cnc2sc(C(=O)Oc3cccc(C)c3)c(C)c2c1=O	1	i	1	i	12	-1	/	/
COc1ccc2cc(C(=O)N/N=C/c3sc4ccccc4c3O)ccc2c1	-3	i	-3	i	19	10	/	/

Compound activity (PubChem)
